Measured values as given in PubChem BioAssay (NCI).
Compounds without any hit were thinned out: in the full panel of roughly 79,000, 15% have a hit. The source made the active and inactive calls. Rule as the data show it: active = growth inhibition above about 70%; inactive = the rest.

Key:
[1] = NCI Yeast Anticancer Drug Screen. Data for the mec2-1 strain (AID 157); settings: S. cerevisiae mec2-1 strain, stronger effect = higher value
How it was run: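 Cells of the genetically defined mec2-1 yeast strain are incubated with test compound. Inhibition of growth is calculated against vehicle-treated controls.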

[2] = NCI Yeast Anticancer Drug Screen. Data for the rad14 strain (AID 159);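 also: 0% = growth of vehicle-treated control cultures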; settings: S. cerevisiae rad14 strain growth inhibition, stronger effect = higher value
How it was run: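 Yeast cells carrying a defined DNA-repair defect were exposed to compounds, and growth inhibition was calculated relative to vehicle-treated control cultures.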

[3] = NCI Yeast Anticancer Drug Screen. Data for the sgs1 mgt1 strain (AID 161);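 also: 0% = growth of cultures given vehicle only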; settings: S. cerevisiae sgs1 mgt1 strain, stronger effect = higher value
How it was run: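 Read-out: growth inhibition vs vehicle controls. Cells: mutant yeast strain deficient in DNA damage repair.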

[4] = NCI Yeast Anticancer Drug Screen. Data for the CLN2oe strain (AID 163);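 also: 0% = growth of vehicle-only control cultures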; settings: S. cerevisiae CLN2oe strain, stronger effect = higher value
How it was run: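 Strain altered in cell-cycle control, incubated with compound; growth compared to solvent-treated controls.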

[5] = NCI Yeast Anticancer Drug Screen. Data for the cln2 rad14 strain (AID 165);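 also: 0% = growth equal to vehicle treated cultures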; settings: S. cerevisiae cln2 rad14 strain, stronger effect = higher value
How it was run: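 The screen exposed genetically defined yeast (cln2 rad14) to test compounds and scored growth inhibition relative to vehicle-treated controls.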

[6] = NCI Yeast Anticancer Drug Screen. Data for the bub3 strain (AID 167); settings: S. cerevisiae bub3 mutant strain, stronger effect = higher value
How it was run: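 Compounds were applied to a genetically altered yeast strain carrying a cell-cycle control defect. Growth inhibition was scored against vehicle-treated controls.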

[7] = NCI Yeast Anticancer Drug Screen. Data for the wt2 strain (AID 169);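 also: 0% = growth of vehicle-treated yeast cultures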; settings: S. cerevisiae wt2 strain growth inhibition, stronger effect = higher value
How it was run: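 Steps: yeast strain treated with compound; growth recorded; inhibition calculated relative to cultures given vehicle alone.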

[8] = NCI Yeast Anticancer Drug Screen. Data for the mlh1 strain (AID 171);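 also: 0% = growth of vehicle-treated control cultures of the same strain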; settings: S. cerevisiae mlh1 strain growth inhibition, stronger effect = higher value
How it was run: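 Yeast screen: mutant strain plus compound, growth scored against vehicle control wells.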

[9] = NCI Yeast Anticancer Drug Screen. Data for the sgs1 strain (AID 173);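 also: 0% = growth of vehicle-only control cultures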; settings: S. cerevisiae sgs1 mutant, stronger effect = higher value
How it was run: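 Inhibition of yeast growth served as the measure. The mutant strain was treated with each compound, and growth was normalised to cultures receiving vehicle alone.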

[10] = NCI Yeast Anticancer Drug Screen. Data for the mlh1 rad18 strain (AID 175); settings: S. cerevisiae mlh1 rad18 strain growth inhibition, stronger effect = higher value
How it was run: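 Compound-treated yeast growth, normalised to vehicle controls. Strain bears defined DNA repair mutations.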

[11] = NCI Yeast Anticancer Drug Screen. Data for the rad18 strain (AID 177); settings: S. cerevisiae rad18 mutant growth inhibition, stronger effect = higher value
How it was run: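 Inhibition values reflect reduced yeast growth compared with vehicle-treated controls, using a strain engineered with a DNA damage repair defect.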

[12] = NCI Yeast Anticancer Drug Screen. Data for the rad52 strain (AID 147);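 also: 0% = growth of vehicle-treated control cultures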; settings: S. cerevisiae rad52 mutant growth inhibition, stronger effect = higher value
How it was run: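 Genetically altered yeast (DNA damage repair defect) treated with compound; inhibition calculated relative to vehicle.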

[13] = NCI Yeast Anticancer Drug Screen. Data for the rad50EPP+ strain (AID 151);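 also: 0% = growth of vehicle-treated control cultures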; settings: S. cerevisiae rad50 mutant strain, stronger effect = higher value
How it was run: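 Strain rad50EPP+; compound exposure; % growth inhibition vs vehicle.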

[14] = NCI Yeast Anticancer Drug Screen. Data for the rad50 strain (AID 155);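 also: 0% = growth of vehicle-only cultures of the same strain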; settings: S. cerevisiae rad50 strain growth inhibition, stronger effect = higher value
How it was run: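 Yeast carrying a defined DNA repair defect were exposed to test compounds, and growth was compared with vehicle-treated controls to give percent inhibition.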

[15] = at 5.0 µM (retest, dose inferred, filed as 0.5)
[16] = at 50.0 µM (retest, dose inferred, filed as 5.0)

Measured: growth inhibition

c1ccc(-c2ccnc3c2ccc2c(-c4ccccc4)ccnc23)cc1
active: [1]; at 100.0 µM 96% | [2]; at 33.0 µM 98% | [2]; at 100.0 µM 97% | [3]; [16] 97% | [3]; at 50.0 µM 92.1% | [4]; at 33.0 µM 98% | [4]; at 100.0 µM 98% | [5]; [16] 96% | [5]; at 50.0 µM 92% | [6]; at 33.0 µM 98% | [6]; [16] 96% | [6]; at 50.0 µM 90.3% | [6]; at 100.0 µM 97% | [7]; at 33.0 µM 98% | [7]; at 100.0 µM 97% | [8]; at 33.0 µM 98% | [8]; at 100.0 µM 98% | [9]; at 33.0 µM 98% | [9]; at 100.0 µM 96% | [10]; [16] 97% | [10]; at 50.0 µM 90.3% | [11]; at 33.0 µM 98% | [11]; at 100.0 µM 97%
inactive: [2]; at 1.2 µM -6% | [2]; at 3.7 µM -17% | [2]; at 11.0 µM 54% | [3]; [15] 23% | [4]; at 1.2 µM -8% | [4]; at 3.7 µM -20% | [4]; at 11.0 µM 50% | [5]; [15] 48% | [6]; at 1.2 µM 24% | [6]; at 3.7 µM 27% | [6]; [15] 11% | [6]; at 11.0 µM 60% | [7]; at 1.2 µM 0% | [7]; at 3.7 µM -3% | [7]; at 11.0 µM 11% | [8]; at 1.2 µM -7% | [8]; at 3.7 µM -8% | [8]; at 11.0 µM 46% | [9]; at 1.2 µM 12% | [9]; at 3.7 µM 11% | [9]; at 11.0 µM 62% | [10]; [15] -32% | [11]; at 1.2 µM 9% | [11]; at 3.7 µM 12% | [11]; at 11.0 µM 49%

O=C(c1cc(Br)ccc1O)c1cc(Br)ccc1O
inactive: [12]; at 1.2 µM 13% | [13]; at 1.2 µM 16% | [13]; at 3.7 µM 47% | [14]; at 1.2 µM 13% | [14]; at 3.7 µM 67% | [14]; [15] 2% | [1]; at 1.2 µM 29% | [1]; [15] 20% | [2]; at 1.2 µM 8% | [2]; at 3.7 µM 40% | [3]; [15] 22% | [4]; at 1.2 µM 34% | [5]; [15] -3% | [6]; at 1.2 µM 17% | [6]; [15] 5% | [7]; at 1.2 µM 12% | [8]; at 1.2 µM 23% | [9]; at 1.2 µM 32% | [10]; [15] 45%
active: [12]; at 3.7 µM 80% | [12]; at 11.0 µM 99% | [12]; at 33.0 µM 99% | [12]; at 100.0 µM 99% | [13]; at 11.0 µM 90% | [13]; at 33.0 µM 99% | [13]; at 100.0 µM 99% | [14]; at 11.0 µM 99% | [14]; at 33.0 µM 99% | [14]; [16] 99% | [14]; at 50.0 µM 99.3% | [14]; at 100.0 µM 99% | [1]; at 3.7 µM 97% | [1]; at 11.0 µM 99% | [1]; at 33.0 µM 100% | [1]; [16] 100% | [1]; at 50.0 µM 99.5% | [1]; at 100.0 µM 100% | [2]; at 11.0 µM 99% | [2]; at 33.0 µM 100% | [2]; at 100.0 µM 98% | [3]; [16] 97% | [3]; at 50.0 µM 99.4% | [4]; at 3.7 µM 96% | [4]; at 11.0 µM 100% | [4]; at 33.0 µM 99% | [4]; at 100.0 µM 99% | [5]; [16] 98% | [5]; at 50.0 µM 98.7% | [6]; at 3.7 µM 90% | [6]; at 11.0 µM 99% | [6]; at 33.0 µM 99% | [6]; [16] 99% | [6]; at 50.0 µM 99.2% | [6]; at 100.0 µM 99% | [7]; at 3.7 µM 87% | [7]; at 11.0 µM 99% | [7]; at 33.0 µM 100% | [7]; at 100.0 µM 100% | [8]; at 3.7 µM 93% | [8]; at 11.0 µM 99% | [8]; at 33.0 µM 100% | [8]; at 100.0 µM 100% | [9]; at 3.7 µM 90% | [9]; at 11.0 µM 99% | [9]; at 33.0 µM 100% | [9]; at 100.0 µM 100% | [10]; [16] 99% | [10]; at 50.0 µM 99.4%
